# Data reported in the supplement of paper PMC8975748.
# Structures can show the parent of a compound that is named as a salt.
# Tested on: Saccharomyces cerevisiae BY4741 SeMeCo community
# Experiment: z-score of subpopulation abundance vs DMSO median, subpopulation auxotrophic for LU; higher = larger share of this subpopulation than in DMSO controls
# Details: 10 µM; 24 h; SM minimal medium; subpopulation (auxotrophy): LU
# Method: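 Fluorescent four-plasmid SeMeCo (self-establishing metabolically cooperating S. cerevisiae BY4741 community; plasmids pH-mRuby2, pL-mWasabi, pU-eCFP, pM-TagRFP657) was grown 24 h in minimal SM medium with each Selleck FDA-approved drug at 10 µM in 384-well plates. Cells were fixed and imaged by high-content confocal microscopy. For each auxotrophic subpopulation (and the prototroph), a z-score gives the deviation from the DMSO vehicle-control population median.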
row,SMILES,z-score of subpopulation abundance
1,NC(=O)N/N=C/c1ccc([N+](=O)[O-])o1 [Nitrofural],-0.35
2,CC[C@H]1OC(=O)[C@H](C)[C@@H](O[C@H]2C[C@@](C)(OC)[C@@H](O)[C@H](C)O2)[C@H](C)[C@@H](O[C@@H]2O[C@H](C)C[C@H](N(C)C)[C@H]2O)[C@](C)(O)C[C@@H](C)C(=O)[C@H](C)[C@H]2OC(=O)O[C@@]21C [Erythromycin Cyclocarbonate],0.04
3,C[C@@H]1CC(=O)NN=C1c1ccc(NN=C(C#N)C#N)cc1 [Levosimendan],0.42
4,OC(Cn1cncn1)(Cn1cncn1)c1ccc(F)cc1F [Fluconazole],-1.41
5,CCN(CC)CCOC(=O)c1ccc(N)cc1Cl [Chloroprocaine HCl],0.13
6,CN(C)C(=O)COC(=O)Cc1ccc(OC(=O)c2ccc(NC(=N)N)cc2)cc1 [Camostat Mesilate],-0.08
7,Cc1ncc([N+](=O)[O-])n1CCO [Metronidazole],-0.37
8,O=C(O)c1cc(O)c2c(c1)[C@H]([C@H]1c3cc(C(=O)O)cc(O)c3C(=O)c3c(O[C@@H]4O[C@H](CO)[C@@H](O)[C@H](O)[C@H]4O)cccc31)c1cccc(O[C@@H]3O[C@H](CO)[C@@H](O)[C@H](O)[C@H]3O)c1C2=O [Sennoside A],0.29
9,Cc1ncc([N+](=O)[O-])n1CC(C)O (stereo not given) [Secnidazole],0.55
10,CC(C)c1c(C(=O)Nc2ccccc2)c(-c2ccccc2)c(-c2ccc(F)cc2)n1CC[C@@H](O)C[C@@H](O)CC(=O)O [Atorvastatin],1.58
11,COc1ccc2c(c1)c(CC(=O)O)c(C)n2C(=O)c1ccc(Cl)cc1 [Indomethacin],-0.17
12,CO/N=C(\C(=O)N[C@@H]1C(=O)N2C(C(=O)O)=C(CSc3nnnn3C)CS[C@H]12)c1csc(N)n1 [Cefmenoxime hydrochloride],0.37
13,Oc1c(Cl)cc(Cl)c(Cl)c1Cc1c(O)c(Cl)cc(Cl)c1Cl [Hexachlorophene],-0.56
14,CC1(C)S[C@@H]2[C@H](NC(=O)Cc3ccccc3)C(=O)N2[C@H]1C(=O)O [Benzylpenicillin potassium],0.51
15,CC(C)Cc1ccc(C(C)C(=O)O)cc1 (stereo not given) [Ibuprofen],-2.51
16,CC1(C)CC[C@]2(C(=O)O)CC[C@]3(C)C(=CC[C@@H]4[C@@]5(C)CC[C@H](O)C(C)(C)[C@@H]5CC[C@]43C)[C@@H]2C1 [Oleanolic Acid],-0.16
17,CC(C(O)c1ccc(O)cc1)N1CCC(Cc2ccccc2)CC1 (stereo not given) [Ifenprodil Tartrate],-0.38
18,COc1cc(NC(C)CCCN)c2ncccc2c1 (stereo not given) [Primaquine Diphosphate],-1.15
19,CCCCC(F)(F)[C@@]1(O)CC[C@H]2[C@@H](CC(=O)[C@@H]2CCCCCCC(=O)O)O1 [Lubiprostone],-0.53
20,CO[C@H]1C[C@@H]2CC[C@@H](C)[C@@](O)(O2)C(=O)C(=O)N2CCCC[C@H]2C(=O)O[C@H]([C@H](C)C[C@@H]2CC[C@@H](OCCO)[C@H](OC)C2)CC(=O)[C@H](C)/C=C(\C)[C@@H](O)[C@@H](OC)C(=O)[C@H](C)C[C@H](C)/C=C/C=C/C=C/1C [Everolimus (RAD001)],2.59

row,SMILES,z-score of subpopulation abundance
1,CC[C@H]1OC(=O)C[C@@H](O)[C@H](C)[C@@H](O[C@@H]2O[C@H](C)[C@@H](O)[C@H](N(C)C)[C@H]2O)[C@@H](CCN2C[C@H](C)C[C@H](C)C2)C[C@@H](C)C(=O)/C=C/C(C)=C/[C@@H]1CO[C@@H]1O[C@H](C)[C@@H](O)[C@@H](OC)[C@H]1OC [Tilmicosin phosphate],-0.57
2,CO/N=C1\C[C@]2(C[C@@H]3C[C@@H](C/C=C(\C)C[C@@H](C)/C=C/C=C4\CO[C@@H]5[C@H](O)C(C)=C[C@@H](C(=O)O3)[C@]45O)O2)O[C@H](/C(C)=C/C(C)C)[C@H]1C [Moxidectin],0.03
3,CN[C@H]1CC[C@@H](c2ccc(Cl)c(Cl)c2)c2ccccc21 [Sertraline HCl],-0.7
4,CCN1CCN(C(=O)N[C@@H](C(=O)N[C@@H]2C(=O)N3[C@@H]2SC(C)(C)[C@@H]3C(=O)O)c2ccccc2)C(=O)C1=O [Piperacillin Sodium],-0.03
5,COC(=O)C1=C(C)NC(C)=C(C(=O)OC(C)C)C1c1cccc2nonc12 (stereo not given) [Isradipine],0.62
6,N/C(=N\N=C\c1ccc(Cl)cc1)N/N=C/c1ccc(Cl)cc1 [Robenidine Hydrochoride],-2.55
7,COCCCN1CCC(NC(=O)c2cc(Cl)c(N)c3c2OCC3)CC1 [Prucalopride Succinate],0.16
8,CCN(CC)CCOC(=O)c1ccc(N)cc1 [Procaine HCl],-0.34
9,Cc1onc(-c2ccccc2)c1C(=O)N[C@@H]1C(=O)N2[C@@H]1SC(C)(C)[C@@H]2C(=O)O [Oxacillin sodium monohydrate],0.83
10,NC(=O)N1c2ccccc2CC(=O)c2ccccc21 [Oxcarbazepine],-0.37
11,COc1c(N2C[C@@H]3CCCN[C@@H]3C2)c(F)cc2c(=O)c(C(=O)O)cn(C3CC3)c12 [Moxifloxacin HCl],-0.22
12,"CCC(=O)Oc1ccc2c(c1)CCC1C2CCC2(C)C(OC(=O)CC)CCC12 (stereo not drawn) [Estradiol dipropionate(17-Beta-Estradiol-3,17-Dipropionate)]",-0.67
13,CO/N=C(\C(=O)N[C@@H]1C(=O)N2C(C(=O)O)=C(CSc3nc(=O)c(O)nn3C)CS[C@H]12)c1csc(N)n1 [Ceftriaxone Sodium Trihydrate],0.56
14,C1N2CN3CN1CN(C2)C3 [Methenamine],-0.57
15,CCC(=O)c1c(O)cc(O)cc1O [Flopropione],-0.57
16,OC(CCN1CCCCC1)(c1ccccc1)C1CCCCC1 (stereo not given) [Trihexyphenidyl hydrochloride],1.04
17,O=c1[nH]c(=O)n([C@H]2C[C@H](O)[C@@H](CO)O2)cc1/C=C/Br [Brivudine],-0.22
18,CC[C@H]1OC(=O)[C@H](C)[C@@H](O[C@H]2C[C@@](C)(OC)[C@@H](O)[C@H](C)O2)[C@H](C)[C@@H](O[C@@H]2O[C@H](C)C[C@H](N(C)C)[C@H]2O)[C@](C)(O)C[C@@H](C)CN(C)[C@H](C)[C@@H](O)[C@]1(C)O [Azithromycin],0.14
19,C[N+]1(C)CCC(OC(=O)C(O)(c2ccccc2)C2CCCC2)C1 (stereo not given) [Glycopyrrolate],0.76
20,CN[C@H]1C(=O)N[C@@H]2Cc3ccc(cc3)Oc3cc4cc(c3O[C@@H]3O[C@H](C(=O)O)[C@@H](O)[C@H](O)[C@H]3NC(=O)CCCCCCCCC(C)C)Oc3ccc(cc3Cl)[C@@H](O)[C@@H]3NC(=O)[C@H](NC(=O)[C@@H]4NC(=O)[C@@H](NC2=O)c2cc(cc(O)c2Cl)Oc2cc1ccc2O)c1ccc(O)c(c1)-c1c(O[C@H]2O[C@H](CO)[C@@H](O)[C@H](O)[C@@H]2O)cc(O)cc1[C@@H](C(=O)NCCCN(C)C)NC3=O [Dalbavancin],-0.56
